Bioassay records (PubChem)
Sampled rows, rich in hits. Any-hit rate of the full collection: about 1.7%.
GLP1R cytotox = cytotoxicity in counter-screen for GLP-1R inverse agonists; HEK293 cAMP-luciferase reporter cells, luminescence, 24 h; Potency, µM (highest dose often 38.3 µM), for inactives: at the top dose activity change, negative = inhibition, hits mostly inhibitors; 0.13% of 410,000 active; AID 624418;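 note: loss of luciferase light is scored as toxicity; potency is the fitted concentration of half-maximal effect; % is set by controls: 0 for no effect and ±100 for the full control effect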
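Luminescence readout: signal drop marks cytotoxicity. Plated cells grew 12 h at 37 °C, 5% CO2, received 23 nL compound for 24 h, then got luciferase reagent, read after 12 min at RT.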
IDH1 R132H inh = human IDH1 R132H inhibition | O75874 | IDH1-R132H enzyme, NADPH consumption, diaphorase/resazurin fluorescence | Potency, µM (top dose mostly 76.6 µM), for the others: at the highest dose activity change, negative = inhibition, usual class: inhibitors | 0.093% of 390,000 active; note: potency is the fitted concentration of half-maximal effect; % is set by controls: 0 for no effect and ±100 for the full control effect; nearly all actives have a fitted effect of over 65% in size
Target sequence (O75874 whole entry R132H, stated change not applied): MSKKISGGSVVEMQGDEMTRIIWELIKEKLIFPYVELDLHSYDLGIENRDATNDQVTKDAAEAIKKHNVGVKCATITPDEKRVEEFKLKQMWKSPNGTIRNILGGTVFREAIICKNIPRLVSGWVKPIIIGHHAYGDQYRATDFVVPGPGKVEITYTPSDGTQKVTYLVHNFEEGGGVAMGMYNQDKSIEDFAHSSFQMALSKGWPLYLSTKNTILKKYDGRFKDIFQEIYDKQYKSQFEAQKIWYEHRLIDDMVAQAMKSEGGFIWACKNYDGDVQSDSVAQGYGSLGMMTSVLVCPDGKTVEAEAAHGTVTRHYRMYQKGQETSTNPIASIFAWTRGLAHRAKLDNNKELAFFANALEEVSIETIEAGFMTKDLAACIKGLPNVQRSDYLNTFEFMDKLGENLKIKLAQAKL
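IDH1-R132H (0.5 ug/mL dispensed) in pH 7.5 Tris buffer was preincubated 30 min with compound, then given a substrate mix of 0.016 mM NADPH and 2 mM alpha-KG for 80 min at room temperature; remaining NADPH was read by diaphorase/resazurin fluorescence.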
PTHR1 ag = agonists of human PTHR1 parathyroid hormone receptor; 0.075% of 410,000 active; Potency, µM (top dose mostly 115 µM), without a hit: top-dose activation, actives largely listed as activators; HEK293 GP2 PTHR1 cells, GloSensor cAMP luminescence, 1 h; Q03431; AID 743266; note: potency is the fitted concentration of half-maximal effect; nearly all actives have a fitted effect of over 55% in size
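HEK-293-derived GP2 cells expressing PTHR1 and a GloSensor cAMP reporter, 3,000/well, plated overnight, given luciferin plus IBMX (each 0.5 mM as added) for 1 h at 37 °C, then compound for 1 h at 37 °C. Luminescence was read after 15 min at room temperature.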
GLP1R ag = GLP-1 receptor (human) agonism. HEK293 GLP-1R CRE-luciferase, luminescence, 4-6 h; cells express a hypersensitive GLP-1R form. Potency, µM (highest dose often 45.6 µM), for the others: at the highest dose activation, most hits filed as activators. 0.007% of 380,000 active. AID 624172; note: potency is the fitted concentration of half-maximal effect; % of control where 0% means no effect
GLP-1R inv ag = acts as inverse agonist at human GLP-1 receptor. HEK293 GLP-1R CRE-luciferase, luminescence, 24 h; GLP-1R form is constitutively active. Potency, µM (highest dose often 38.3 µM), for the others: top-dose activity change, negative = inhibition, hits mostly inhibitors. 1.6% of 410,000 active. AID 624417; note: potency is the fitted concentration of half-maximal effect; % is set by controls: 0 for no effect and ±100 for the full control effect; nearly all actives have a fitted effect of over 55% in size
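Constitutively active GLP-1R drives a cAMP-responsive luciferase in stably transfected HEK293 cells; test compounds are added after overnight (12 h) attachment and left 24 hr, and signal loss in luminescence marks inhibition.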
LDHA block = inhibitors of human lactate dehydrogenase A; P00338; purified LDHA, NADH/diaphorase-resazurin fluorescence; active compounds read low; activity change, % (values are at about 110 or 230 µM); 0.15% of 480,000 active; in the data active = activity change below about -30%; inconclusive = mostly about -25% to -30%;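 note: plate controls were DMSO wells for no effect and wells without enzyme for full effect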
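LDH5 2 nM; NADH 0.06 mM, pyruvate 0.2 mM; 200 mM Tris pH 7.4, EDTA, Tween-20; 5 min RT. Detection: diaphorase 0.133 mg/mL + resazurin 37 µM, fluorescence ex540/em590 at 0 and 20 min; normalized to enzyme-free and DMSO wells.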
Active calls of the source: *; ! = not confirmed by another sample; [ ] = another dose, or the depositor's remark. Unless noted, calls come from the whole dose curve; as a rule, active = well fitted curve in the direction sought with a large enough effect; inconclusive = small, poorly fitted or top-dose-only effect, or another doubt; inactive = no such curve, though single readings can be large; an effect the other way counts as inactive or inconclusive.

Screening CCn1nnnc1SCC(=O)N(C1CCCCC1)C1CCCCC1 returned GLP1R cytotox -18%, IDH1 R132H inh 1%, PTHR1 ag inactive, GLP1R ag 6%, GLP-1R inv ag 8.9µM* and LDHA block -3.
`O=C(NC(c1ccc(F)cc1)c1cccs1)C1CCN(Cc2ccncc2)CC1` (stereo unspecified) gave LDHA block 7.
For CC1=C/C(=N\NC(=S)Nc2cccnc2)CC(C)(C)C1 the results were GLP1R cytotox 1µM*, IDH1 R132H inh -1%, PTHR1 ag inactive, GLP1R ag 9%, GLP-1R inv ag 4µM* and LDHA block -10.
Screening CC(C)c1cc(NC(=O)c2ccccc2)cc(C(C)C)c1O returned GLP1R cytotox -2%, IDH1 R132H inh -1%, PTHR1 ag -9%, GLP1R ag 10%, GLP-1R inv ag 11µM* and LDHA block -2.
O=C(NCC1(c2ccccc2)CCCC1)c1ccccc1Br was read as GLP1R cytotox 0%, IDH1 R132H inh 3%, PTHR1 ag -12%, GLP1R ag 14%, GLP-1R inv ag 10µM* and LDHA block -7.
OC(CNC1CCCC1)COc1ccc(-c2ccccc2)cc1 (stereo unspecified) was read as GLP1R cytotox 10%, IDH1 R132H inh 2%, PTHR1 ag -31%, GLP1R ag 1%, GLP-1R inv ag 8.9µM* and LDHA block -6.
For c1ccc(COc2ccc(OCCCCN3CCCC3)cc2)cc1 the results were GLP1R cytotox -18%, IDH1 R132H inh -3%, PTHR1 ag -11%, GLP1R ag -7%, GLP-1R inv ag 11µM* and LDHA block -14.
Cc1cc(C)cc(NC(=O)CN(C)S(=O)(=O)c2ccc3[nH]c4c(c3c2)CCCC4)c1 was read as GLP1R cytotox 6%, IDH1 R132H inh -8%, PTHR1 ag -18%, GLP-1R inv ag inconclusive and LDHA block 7.
`CN(Cc1ccsc1)C(=O)Cc1cccs1` gave LDHA block 8.
`CCOC(=O)C(C#N)c1ccccn1` (stereo unspecified) gave GLP1R cytotox 10%, IDH1 R132H inh -1%, PTHR1 ag inactive, GLP1R ag -3%, GLP-1R inv ag 9% and LDHA block -1.
`O=C(Nc1nc(-c2ccc(Cl)cc2Cl)cs1)C1CCN(C(=O)c2ccco2)CC1` gave LDHA block 5.
Screening Cc1oc(-c2ccccc2)nc1CC(=O)Nc1ccccc1F returned LDHA block -1.
Screening Cc1coc2c1c(C)cc1oc(=O)c(CC(=O)NCC(=O)O)c(C)c12 returned GLP1R cytotox 3%, IDH1 R132H inh -2%, PTHR1 ag inactive, GLP1R ag 0%, GLP-1R inv ag 3% and LDHA block -2.
Cc1ccc(C)c2c1c1ccccc1n2C was read as GLP1R cytotox 2%, IDH1 R132H inh 1%, PTHR1 ag inactive, GLP1R ag 11%, GLP-1R inv ag 5% and LDHA block 6.
`CN1CCN(CCOc2ccc(Cc3ccccc3)cc2)CC1` gave GLP1R cytotox -1%, IDH1 R132H inh -1%, PTHR1 ag inactive, GLP1R ag 7%, GLP-1R inv ag 11µM* and LDHA block 0.
`COc1ccccc1Nc1nc(-c2ccc3c(c2)CCC(=O)N3)cs1` gave LDHA block -31*.
For CCS(=O)(=O)N1CCN(C(C)CCc2ccccc2)CC1 (stereo unspecified) the results were GLP1R cytotox 8%, IDH1 R132H inh 9%, PTHR1 ag -7%[57.5 µM], GLP1R ag -6%, GLP-1R inv ag -26% and LDHA block -19.
For O=C(/C=C/c1cccs1)Nc1cccc(NC(=O)/C=C/c2cccs2)n1 the results were GLP1R cytotox inconclusive, IDH1 R132H inh -4%, PTHR1 ag -23%, GLP1R ag -17%, GLP-1R inv ag 4µM* and LDHA block -9.
c1ccc(CCN2CCNCC2)nc1 was read as LDHA block 13.
CC[n+]1c(-c2ccccc2)csc1Nc1c(C)n(C)n(-c2ccccc2)c1=O was read as GLP1R cytotox 3%, IDH1 R132H inh 1%, PTHR1 ag -81%, GLP1R ag -3%, GLP-1R inv ag inconclusive and LDHA block 1.
CC(C)(C)OC(=O)N(Cc1ccccc1)Cc1ccccc1OCc1cccc(NC(=O)C2CCC2)c1 was read as GLP1R cytotox 7%, IDH1 R132H inh -2%[38.3 µM], PTHR1 ag -9%, GLP1R ag 13%, GLP-1R inv ag inconclusive and LDHA block 5.
C=CCn1c(CCc2cc(C(C)(C)C)c(O)c(C(C)(C)C)c2)n[nH]c1=S was read as GLP1R cytotox 11µM*, IDH1 R132H inh -9%, PTHR1 ag -14%, GLP1R ag 7%, GLP-1R inv ag inconclusive and LDHA block 0.
COc1cccc(C(=O)Nc2nc(-c3nnn(-c4ccccc4C(F)(F)F)c3C)ns2)c1 was read as GLP1R cytotox 0%, IDH1 R132H inh -5%, PTHR1 ag -14%, GLP-1R inv ag 5.6µM* and LDHA block -5.
For CC(=O)c1ccc(-c2ccc([C@H]3[C@@H]4C=CCC[C@@]4(C)C(=O)N3Cc3ccccc3)c(F)c2)cc1 the results were GLP1R cytotox -5%, IDH1 R132H inh 3%, PTHR1 ag -21%, GLP1R ag -6%, GLP-1R inv ag 11µM* and LDHA block -3.
`COc1ccc(C(C)=O)cc1COC(=O)/C=C/c1cccc(Br)c1` gave LDHA block -6.
Screening COc1ccc2c(c1)nc(N)n2Cc1ccccc1 returned GLP1R cytotox -9%, IDH1 R132H inh 4%, PTHR1 ag -4%, GLP1R ag 0%, GLP-1R inv ag -18% and LDHA block -2.
For COc1cccc(/C=N/NC(=O)c2ccoc2C)c1O the results were GLP1R cytotox -41%, IDH1 R132H inh 2%, PTHR1 ag -61%, GLP1R ag 3%, GLP-1R inv ag 1.3µM* and LDHA block 3.
Screening COC(=O)c1cc(NC(=O)c2cc(C(C)(C)C)nn2Cc2ccc(F)cc2)ccc1N1CCOCC1 returned GLP1R cytotox -27%, IDH1 R132H inh 13%, PTHR1 ag -23%, GLP1R ag -2%, GLP-1R inv ag 3.5µM* and LDHA block 3.
Screening CCn1c(=O)c(C(=O)NCCN2CCCCC2)c(O)c2ccccc21 returned GLP1R cytotox inconclusive, IDH1 R132H inh -6%, PTHR1 ag -21%[57.5 µM], GLP1R ag 3%, GLP-1R inv ag 2.8µM* and LDHA block 13.
